In PubChem BioAssay:
The source made the active and inactive calls.

Columns and labels:
[1] = small molecules captured by biotinylated probe aFSTL3 – biochemical, small-molecule microarray, fluorescence 635/667, stem cell growth factor project, primary screen (AID 1064); conditions: higher = more signal;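 also: measures binding of the biotinylated anti-FSTL3 antibody to printed compounds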
[2] = binders from COS7 lysate, DM2A8 probe, primary screen, torsin A project, cell lysate, small-molecule microarray, fluorescence 635/667 (AID 1065); conditions: higher = more signal, COS7 lysate expressing mutant human TOR1A
[3] = small molecules captured by biotinylated probe aFGF2 – biochemical, small-molecule microarray, fluorescence 635/667, stem cell growth factor project, primary screen (AID 1067); conditions: higher = more signal;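 also: measures binding of biotinylated aFGF2 protein to printed compounds on slides; z-score merges feature fluorescence and signal-to-noise across triplicate slides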
[4] = small molecules captured by biotinylated probe aFGF10 – biochemical, small-molecule microarray, fluorescence 635/667, stem cell growth factor project, primary screen (AID 1071); conditions: higher = more signal;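 also: score merges 667 nm spot intensity and signal to noise from triplicate slides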
[5] = biological target: Neurogenic locus notch homolog protein 2 (Homo sapiens) (UniProt Q04721); assay: small molecules binding Notch2 protein – biochemical, small-molecule microarray, 635 nm fluorescence, stem cell growth factors, primary screen (AID 1073); conditions: higher = more signal
[6] = biological target: Pro-neuregulin-1, membrane-bound isoform (Homo sapiens) (UniProt Q02297); assay: small molecules binding neuregulin-1 protein – biochemical, small-molecule microarray, fluorescence 635/667, psychiatric disease protein project, primary screen (AID 1075); conditions: NRG1 binding, 635 nm fluorescence, higher = more signal;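 also: score combines 667 nm spot fluorescence with signal to noise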
[7] = system: Neuregulin-1 EGF-like domain; assay: small molecules binding NRG1 EGF domain – biochemical, small-molecule microarray, 635 nm fluorescence, primary screen (AID 1081); conditions: higher = more signal;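 also: binding of the protein to compounds printed on small-molecule microarray slides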
[8] = FRG1 expression reporter modulators in myotubes – cell-based, C2C12 myotubes, firefly/Renilla luciferase, luminescence, FRG1 inhibition for FSHD, primary screen (AID 1084); conditions: FRG1 promoter luciferase, higher = more signal, called active from +8 up or from −8 down
[9] = small molecules captured by biotinylated probe aFST – biochemical, small-molecule microarray, fluorescence 635/667, stem cell growth factor project, primary screen (AID 1086); conditions: higher = more signal;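 also: score merges 667 nm fluorescence with signal-to-noise of each printed compound spot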
[10] = binders of probe aHhip on microarray, primary screen, stem cell growth factor project, biochemical, small-molecule microarray, fluorescence 635/667 (AID 1087); conditions: higher = more signal;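 also: score merges spot fluorescence at 667nm with spot signal to noise ratio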
[11] = system: PRMT1 (protein arginine N-methyltransferase 1); assay: small molecules binding arginine methyltransferase PRMT1 – biochemical, small-molecule microarray, 635 nm fluorescence, primary screen (AID 1088); conditions: higher = more signal;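 also: binding of Prmt1 protein to compounds spotted on small-molecule microarray slides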
[12] = growth effects on S. cerevisiae YJM789 – YJM789 clinical isolate, OD600, 24 h, basal, primary screen (AID 1089); conditions: higher = more signal, called active from +8 up or from −8 down;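 also: growth of clinical yeast isolate S. cerevisiae YJM 789 seeded 1000 cells per well; test concentration not given here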
[13] = S. pombe growth modifiers, basal conditions – strain 972, OD600, 24 h, no modulator, primary screen (AID 1090);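 also: basal condition with compound alone and no growth modifier present; test concentration not given here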; conditions: S. pombe 972 growth, higher = more signal, called active from +8 up or from −8 down
[14] = budding yeast growth modifiers under rapamycin – strain BY4716, OD600, 96 h, primary screen (AID 1091); also: test concentration not given here; conditions: S. cerevisiae BY4716 + rapamycin, higher = more signal, called active from +8 up or from −8 down
[15] = biological target: Torsin-1A-interacting protein 2 (Homo sapiens) (UniProt Q8NFQ8); assay: small molecules binding lysate-expressed LULL1 – cell lysate, human LULL1 lysate, 635/667 nm fluorescence, primary screen (AID 1092); conditions: small-molecule microarray, hLULL1 lysate binding, 635 nm fluorescence; higher = more signal;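 also: probe is lysate of COS7 cells overexpressing human LULL1; score merges per-feature 667 nm fluorescence with signal-to-noise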
[16] = optical density change of DRC41 E. coli – strain DRC41, OD650, 24 h, E. coli filamentation project, primary screen (AID 1093);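 also: MC1000 strain lacking acrAB efflux and sulA so SOS filamentation is blocked; test concentration not given here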; conditions: E. coli DRC41 growth, higher = more signal, called active from +8 up or from −8 down
[17] = probe aLefty2 binding to arrayed compounds – biochemical, biotinylated probe, 635/667 nm fluorescence, primary screen (AID 1094); conditions: small-molecule microarray, higher = more signal;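 also: score merges spot fluorescence near 667 nm with spot signal-to-noise ratio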
[18] = system: Noggin (protein binding on small-molecule microarray); assay: small molecules binding Noggin protein – biochemical, 635/667 nm fluorescence, primary screen (AID 1095); conditions: 635 nm fluorescence, higher = more signal;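 also: score merges 667 nm feature fluorescence with signal to noise over triplicate slides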
[19] = biological target: Neurogenic locus notch homolog protein 3 (Homo sapiens) (UniProt Q9UM47); assay: small molecules binding NOTCH3 protein – biochemical, 635/667 nm fluorescence, primary screen (AID 1096); conditions: small-molecule microarray, 635 nm fluorescence, higher = more signal
[20] = probe aEGFR binding to arrayed compounds – biochemical, biotinylated probe, 635/667 nm fluorescence, primary screen (AID 1097); conditions: small-molecule microarray, higher = more signal;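 also: probe is a biotinylated anti-EGFR antibody binding compounds printed on slides; score combines fluorescence near 667 nm and signal to noise of each spot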

Torsin-1A-interacting protein 2 (Homo sapiens), sequence (Q8NFQ8 whole entry, looked up): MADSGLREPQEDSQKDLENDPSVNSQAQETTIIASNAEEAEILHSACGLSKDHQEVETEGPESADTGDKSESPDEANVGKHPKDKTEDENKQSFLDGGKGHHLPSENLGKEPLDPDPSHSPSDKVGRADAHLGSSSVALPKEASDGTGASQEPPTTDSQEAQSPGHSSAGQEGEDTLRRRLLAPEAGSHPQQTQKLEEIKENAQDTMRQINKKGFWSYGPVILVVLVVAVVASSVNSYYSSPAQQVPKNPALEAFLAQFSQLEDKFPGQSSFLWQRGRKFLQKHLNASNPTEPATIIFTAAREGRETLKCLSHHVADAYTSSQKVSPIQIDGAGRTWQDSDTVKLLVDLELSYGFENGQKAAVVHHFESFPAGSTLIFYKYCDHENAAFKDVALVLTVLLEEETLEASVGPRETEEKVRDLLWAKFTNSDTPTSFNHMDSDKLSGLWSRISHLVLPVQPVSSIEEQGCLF
Neurogenic locus notch homolog protein 3 (Homo sapiens), sequence (Q9UM47 whole entry, looked up): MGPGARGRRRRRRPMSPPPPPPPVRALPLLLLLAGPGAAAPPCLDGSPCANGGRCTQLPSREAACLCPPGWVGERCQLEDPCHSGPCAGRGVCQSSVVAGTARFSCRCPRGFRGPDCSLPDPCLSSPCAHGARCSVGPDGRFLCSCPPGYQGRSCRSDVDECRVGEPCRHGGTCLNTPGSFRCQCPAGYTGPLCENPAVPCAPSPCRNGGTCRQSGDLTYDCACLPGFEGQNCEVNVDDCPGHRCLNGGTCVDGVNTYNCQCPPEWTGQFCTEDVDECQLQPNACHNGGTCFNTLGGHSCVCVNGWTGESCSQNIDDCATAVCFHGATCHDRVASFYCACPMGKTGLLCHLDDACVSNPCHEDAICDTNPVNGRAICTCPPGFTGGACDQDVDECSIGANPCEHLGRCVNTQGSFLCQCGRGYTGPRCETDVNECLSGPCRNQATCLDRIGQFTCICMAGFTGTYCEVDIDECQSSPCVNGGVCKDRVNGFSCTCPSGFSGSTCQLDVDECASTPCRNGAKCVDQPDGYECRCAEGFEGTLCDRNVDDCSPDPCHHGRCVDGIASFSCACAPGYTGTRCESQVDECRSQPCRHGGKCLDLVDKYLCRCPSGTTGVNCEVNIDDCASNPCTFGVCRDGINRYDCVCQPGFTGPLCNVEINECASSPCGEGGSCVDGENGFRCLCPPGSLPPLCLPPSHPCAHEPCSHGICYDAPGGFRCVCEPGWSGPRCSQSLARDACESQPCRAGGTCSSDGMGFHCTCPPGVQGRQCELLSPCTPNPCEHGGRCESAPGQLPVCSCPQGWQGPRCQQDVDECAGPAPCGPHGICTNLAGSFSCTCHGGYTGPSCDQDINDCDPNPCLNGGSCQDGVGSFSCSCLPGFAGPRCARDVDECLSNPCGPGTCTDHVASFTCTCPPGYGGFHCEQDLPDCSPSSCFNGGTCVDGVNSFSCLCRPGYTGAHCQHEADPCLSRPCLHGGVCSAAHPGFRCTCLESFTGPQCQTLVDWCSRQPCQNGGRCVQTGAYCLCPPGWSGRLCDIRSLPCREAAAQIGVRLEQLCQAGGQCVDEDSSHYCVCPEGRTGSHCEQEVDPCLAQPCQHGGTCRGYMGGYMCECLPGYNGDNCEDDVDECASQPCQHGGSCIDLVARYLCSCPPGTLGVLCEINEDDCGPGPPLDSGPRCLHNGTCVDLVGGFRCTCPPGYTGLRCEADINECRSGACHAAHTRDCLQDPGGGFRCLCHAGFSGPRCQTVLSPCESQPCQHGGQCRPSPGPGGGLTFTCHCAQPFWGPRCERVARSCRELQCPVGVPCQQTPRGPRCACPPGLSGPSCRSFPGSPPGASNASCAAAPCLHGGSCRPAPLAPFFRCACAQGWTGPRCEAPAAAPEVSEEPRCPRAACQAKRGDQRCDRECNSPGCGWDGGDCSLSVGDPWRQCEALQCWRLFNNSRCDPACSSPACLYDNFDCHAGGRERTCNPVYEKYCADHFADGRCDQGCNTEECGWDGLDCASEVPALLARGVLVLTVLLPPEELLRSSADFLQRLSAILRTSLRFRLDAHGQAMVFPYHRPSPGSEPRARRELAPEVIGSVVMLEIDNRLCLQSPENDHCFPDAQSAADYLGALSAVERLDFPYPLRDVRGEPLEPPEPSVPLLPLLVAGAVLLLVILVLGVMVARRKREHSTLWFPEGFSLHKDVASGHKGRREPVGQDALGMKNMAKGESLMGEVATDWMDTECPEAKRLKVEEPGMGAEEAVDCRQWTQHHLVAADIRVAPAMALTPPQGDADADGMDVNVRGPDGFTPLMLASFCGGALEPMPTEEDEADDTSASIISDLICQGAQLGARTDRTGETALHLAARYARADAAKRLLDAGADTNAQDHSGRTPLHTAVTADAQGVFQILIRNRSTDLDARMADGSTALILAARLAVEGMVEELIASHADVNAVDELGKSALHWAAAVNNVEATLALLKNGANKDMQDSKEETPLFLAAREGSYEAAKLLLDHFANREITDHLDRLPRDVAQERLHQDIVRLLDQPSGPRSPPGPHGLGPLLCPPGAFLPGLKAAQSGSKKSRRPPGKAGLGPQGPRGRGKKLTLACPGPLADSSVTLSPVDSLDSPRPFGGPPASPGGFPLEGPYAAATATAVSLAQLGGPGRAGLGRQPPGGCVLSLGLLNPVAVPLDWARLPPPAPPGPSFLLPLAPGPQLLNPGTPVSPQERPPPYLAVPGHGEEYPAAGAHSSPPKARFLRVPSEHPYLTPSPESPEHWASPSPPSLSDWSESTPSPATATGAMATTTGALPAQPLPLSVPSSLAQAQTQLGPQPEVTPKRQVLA
Pro-neuregulin-1, membrane-bound isoform (Homo sapiens), sequence (Q02297 whole entry, looked up, the tested form may be a part, canonical isoform): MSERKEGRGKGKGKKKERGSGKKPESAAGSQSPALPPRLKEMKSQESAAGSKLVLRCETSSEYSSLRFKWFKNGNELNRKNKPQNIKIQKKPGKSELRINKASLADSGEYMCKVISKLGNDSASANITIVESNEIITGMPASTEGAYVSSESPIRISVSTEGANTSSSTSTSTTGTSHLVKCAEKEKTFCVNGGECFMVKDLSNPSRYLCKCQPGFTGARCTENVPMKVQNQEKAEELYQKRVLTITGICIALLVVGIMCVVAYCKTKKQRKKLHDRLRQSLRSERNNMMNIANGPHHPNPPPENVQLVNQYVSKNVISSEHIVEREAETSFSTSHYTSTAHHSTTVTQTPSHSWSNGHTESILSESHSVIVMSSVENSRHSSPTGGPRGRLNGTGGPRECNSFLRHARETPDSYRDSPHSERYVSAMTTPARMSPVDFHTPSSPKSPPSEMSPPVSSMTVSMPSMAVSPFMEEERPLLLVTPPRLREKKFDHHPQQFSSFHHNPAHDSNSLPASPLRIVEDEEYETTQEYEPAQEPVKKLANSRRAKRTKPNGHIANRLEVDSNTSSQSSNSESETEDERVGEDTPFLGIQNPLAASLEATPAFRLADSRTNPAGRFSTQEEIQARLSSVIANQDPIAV

SMILES	composite z-score [1]	composite z-score [2]	composite z-score [3]	composite z-score [4]	composite z-score [5]	composite z-score [6]	composite z-score [7]	z-score [8]	composite z-score [9]	composite z-score [10]	composite z-score [11]	z-score [12]	z-score [13]	z-score [14]	composite z-score [15]	z-score [16]	composite z-score [17]	composite z-score [18]	composite z-score [19]	composite z-score [20]
COCCCNC(=O)[C@@]1(Cc2ccccc2CN=[N+]=[N-])N=C(c2ccc(OCCCO)cc2)O[C@H]1c1ccccc1	-0.102	2.1	0.0693	0.891	0.932	1.72	1.2	-2.01 (inactive)	1.82	0.28	1.54	1.06 (inactive)	1.04 (inactive)	11.6 (active)	3.26	0.261 (inactive)	0.0235	1.13	1.12	-0.0267
O=C1OCC=C[C@H]2OC34C=CCN(c5ccc(Cl)cc5)C(=O)[C@H]3N(CCO)C(=O)[C@@H]4[C@@H]12 (stereo not given in full)	0.601	-0.515	-0.147	-0.0609	-1.09	-0.0774	1.04	0.782 (inactive)	-0.915	-0.137	0.197	-0.23 (inactive)	-0.846 (inactive)	0.0595 (inactive)	2.87	-0.297 (inactive)	-0.286	-2.04	-0.368	-0.321
C=CCC(OC(C)=O)[C@@H]1[C@@H](N(Cc2ccc(-c3cccc(C(F)(F)F)c3)o2)C(=O)c2ccc(-c3ccccc3)cc2)c2cc(OCCCO)ccc2N1C(=O)c1ccc2ccccc2n1 (stereo not given in full)	-0.0375	-0.246	-0.0266	0.306	0.0588	0.0617	-0.385	-0.379 (inactive)	0.77	-0.0237	-1.08	0.672 (inactive)	0.789 (inactive)	0.847 (inactive)	-0.244	-0.656 (inactive)	-0.0063	-0.0955	0.0478	-0.0656
Cc1ccc(S[C@]2(C(=O)NCC(F)(F)F)CC(=O)N(Cc3ccccc3C(F)(F)F)[C@@H]2c2ccc(CO)cc2I)cc1	0.52	-0.893	-0.157	-0.954	-1.15	-0.12	0.124	-1.24 (inactive)	-0.818	-0.236	-0.987	-1.54 (inactive)	-2.79 (inactive)	1.65 (inactive)	0.779	0.625 (inactive)	-0.072	-0.859	-1.45	-0.254
Cc1ccc(S[C@]2(C(=O)NCC(F)(F)F)CC(=O)N(Cc3ccccc3)[C@@H]2c2ccc(CO)cc2I)cc1	0.512	0.156	-0.0502	0.284	0.0341	1.82	0.923	-0.646 (inactive)	0.164	-0.236	0.29	-3.01 (inactive)	-2.23 (inactive)	0.854 (inactive)	1.62	-0.161 (inactive)	0.496	-0.315	0.233	-0.118
O=C(NCCCCCNC(=O)/C(Cc1ccccc1)=N/O)OCc1ccccc1	-0.51	0.148	-0.25	0.293	0.421	-0.181	-0.422	-0.213 (inactive)	0.152	-0.409	-0.276	-1.72 (inactive)	-1.43 (inactive)	-1.89 (inactive)	-0.625	2.16 (inactive)	-0.17	0.164	0.253	-0.127
COC(=O)c1cn(C[C@@H](Cc2ccccc2)NC(=O)N[C@H](CO)CCc2oc(C(C)=O)c(C(=O)OC)c2C(=O)OC)nn1	-0.695	0.603	-0.0602	0.757	0.5	0.165	1.21	-0.776 (inactive)	0.232	0.0274	0.999	0.0017 (inactive)	-0.814 (inactive)	-0.338 (inactive)	0.985	1.01 (inactive)	-0.147	0.921	1.06	0.084
O=C1NC(=O)C2C1C=CC(C(O)c1ccco1)N2Nc1ccccn1 (stereo not given)	-0.156	-0.156	-0.0907	-0.0923	0.076	-0.0825	1.08	1.41 (inactive)	0.055	0.154	0.184	0.493 (inactive)	0.652 (inactive)	0.637 (inactive)	0.147	-0.87 (inactive)	-0.121	-0.119	-0.509	-0.0259
Cc1ccc(S[C@]2(C(=O)O)CC(=O)N(C3Cc4ccccc4C3)[C@@H]2c2ccc(CO)cc2)cc1	0.377	0.477	0.0015	-0.179	-0.267	0.915	0.184	0.177 (inactive)	-0.117	-0.134	1.04	0.137 (inactive)	-1.36 (inactive)	0.448 (inactive)	2.98	0.618 (inactive)	0.126	-0.98	-0.472	-0.185
CCOC(=O)C[C@H]1[C@H](OC(=O)c2ccccc2-c2ccccc2)[C@@H](NC(=O)c2ccc(-c3ccccc3)cc2)c2cc(OCCCO)ccc2N1C(=O)c1ccc2ccccc2n1	-0.405	0.286	-0.127	0.754	0.75	0.789	0.849	0.835 (inactive)	0.211	-0.145	1.02	0.214 (inactive)	0.632 (inactive)	0.723 (inactive)	1.11	-0.75 (inactive)	0.0332	0.427	0.592	0.2
